SMILES strings stand for the structures. Calls of active or inactive are those of the source. How the source made its calls: active means hit-call score of the fitted dose curve at least 0.9, where 1 is the maximum; inactive means score below 0.9.

The source of these data is PubChem BioAssay (EPA / NIEHS).

Conditions in all cases: mRNA level, 48 h; actives raise or lower the signal
Read-out in assay [1]: Alkaline Phosphatase, Placental (ALPP) gene, ALPP (gene 250)
The experiment in a line: LTEA_HepaRG_ALPP: Life Technologies and Expression Analysis (LTEA) Assay for Alkaline Phosphatase, Placental (ALPP) gene using HepaRG (AID 2283468).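 On AC50: differentiated human HepaRG liver cells in serum-free induction medium.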 A digest of the protocol:
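ALPP transcript level, measured by qRT-PCR and normalized to three housekeeping genes (ACTB, GAPDH, POLR2A), after 48 h dosing of differentiated HepaRG in serum-free induction medium. Top concentration 100 uM with half-log dilutions (8 points, 0.5% DMSO, duplicates); bidirectional fitting relative to DMSO.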

Read-out in assay [2]: Bcl-2 (BAD) gene, BAD (gene 572)
The experiment in a line: LTEA_HepaRG_BAD: Life Technologies and Expression Analysis (LTEA) Assay for Bcl-2 (BAD) gene using HepaRG (AID 2283469). A digest of the protocol:
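Read-out: qRT-PCR of BAD mRNA, normalized to three housekeeping genes. Human HepaRG cultures got 48 h chemical exposure in 0.5% DMSO, duplicate eight-point half-log series topping at 100 uM. Gain or loss of signal fitted versus DMSO vehicle.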

Read-out in assay [3]: Bcl-2 (BAX) gene, BAX (gene 581)
In words: LTEA_HepaRG_BAX: Life Technologies and Expression Analysis (LTEA) Assay for Bcl-2 (BAX) gene using HepaRG (AID 2283470). A digest of the protocol: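 Human HepaRG cells treated in duplicate for 48 h across eight concentrations (max 100 uM, 0.5% DMSO); BAX expression measured by qRT-PCR.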

Read-out in assay [4]: adenosine kinase (ADK) gene, ADK (gene 132)
The experiment in a line: LTEA_HepaRG_ADK: Life Technologies and Expression Analysis (LTEA) Assay for adenosine kinase (ADK) gene using HepaRG (AID 2283471). A digest of the protocol: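 Read-out is ADK transcript level measured by qRT-PCR and normalised to three housekeeping genes. Cells are human HepaRG, dosed for 48 h at up to 100 uM in 0.5% DMSO. Gain or loss of signal is fitted against DMSO controls.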

Read-out in assay [5]: Alpha-fetoprotein (AFP) gene, AFP (gene 174)
In words: LTEA_HepaRG_AFP: Life Technologies and Expression Analysis (LTEA) Assay for Alpha-fetoprotein (AFP) gene using HepaRG (AID 2283472). A digest of the protocol:
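Measures AFP mRNA change in HepaRG after 48 h chemical exposure (8 half-log concentrations, highest 100 uM, 0.5% DMSO). Fold change relative to DMSO, fitted in both directions.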

Read-out in the next assay: BCL2L11 (gene 10018)
In words: LTEA_HepaRG_BCL2L11: Life Technologies and Expression Analysis (LTEA) Assay for Bcl-2 (BCL2L11) gene using HepaRG (AID 2283473). A digest of the protocol: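 BCL2L11 transcript levels are measured by Fluidigm qRT-PCR, normalized to three housekeeping genes. HepaRG cultures were plated 48 h, then treated 48 h with test chemical (top 100 uM, half-log, 0.5% DMSO vehicle); curves were fitted bidirectionally against DMSO.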

Read-out in assay [6]: Apolipoprotein A-V (APOA5) gene, APOA5 (gene 116519)
In words: LTEA_HepaRG_APOA5: Life Technologies and Expression Analysis (LTEA) Assay for Apolipoprotein A-V (APOA5) gene using HepaRG (AID 2283474). A digest of the protocol: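 APOA5 transcript levels were quantified by qRT-PCR, normalized to three housekeeping genes, after 48 h chemical treatment of HepaRG cells (8 points, 100 uM maximum, half-log steps, 0.5% DMSO). Curves fitted in both directions against vehicle.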

Read-out in assay [7]: Apoptosis regulator Bcl-2 (Homo sapiens) (UniProt P10415)
The experiment in a line: LTEA_HepaRG_BCL2: Life Technologies and Expression Analysis (LTEA) Assay for Bcl-2 gene using HepaRG (AID 2283475).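 Further: BCL2 transcript by TaqMan qRT-PCR normalised to ACTB GAPDH and POLR2A.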 A digest of the protocol:
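Each chemical was tested in duplicate on HepaRG cultures held in serum-free induction medium for 48 h, highest concentration 100 uM with half-log dilutions. Transcript levels came from multiplexed qRT-PCR, normalised to housekeeping genes; activity was scored in either direction relative to DMSO.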

Read-out in assay [8]: Bcl-2 (BID) gene, BID (gene 637)
The experiment in a line: LTEA_HepaRG_BID: Life Technologies and Expression Analysis (LTEA) Assay for Bcl-2 (BID) gene using HepaRG (AID 2283476). A digest of the protocol: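 Assay used HepaRG hepatic cells treated 48 h in serum-free medium with half-log dilutions from 100 uM. Endpoint: BID mRNA, qRT-PCR, normalized to ACTB/GAPDH/POLR2A.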

Read-out in a further assay: Caspase-3 (Homo sapiens) (UniProt P42574)
The experiment in a line: LTEA_HepaRG_CASP3: Life Technologies and Expression Analysis (LTEA) Assay for cysteine-aspartic acid protease (CASP3) using HepaRG (AID 2283477). A digest of the protocol:
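Expression of CASP3 was quantified by TaqMan qRT-PCR against three housekeeping genes (ACTB, GAPDH, POLR2A), bidirectionally versus 0.5% DMSO. HepaRG cultures received compounds in duplicate, top 100 uM with half-log steps, for 48 h in serum-free induction medium.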

Sequence of Apoptosis regulator Bcl-2 (Homo sapiens) (P10415 whole entry, looked up): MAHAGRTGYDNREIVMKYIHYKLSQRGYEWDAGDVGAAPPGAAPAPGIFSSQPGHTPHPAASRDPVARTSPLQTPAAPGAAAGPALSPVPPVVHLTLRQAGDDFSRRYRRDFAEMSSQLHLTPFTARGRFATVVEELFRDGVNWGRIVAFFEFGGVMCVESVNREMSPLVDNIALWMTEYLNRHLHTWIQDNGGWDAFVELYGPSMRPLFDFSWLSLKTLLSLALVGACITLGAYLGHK
Sequence of Caspase-3 (Homo sapiens) (P42574 whole entry, looked up): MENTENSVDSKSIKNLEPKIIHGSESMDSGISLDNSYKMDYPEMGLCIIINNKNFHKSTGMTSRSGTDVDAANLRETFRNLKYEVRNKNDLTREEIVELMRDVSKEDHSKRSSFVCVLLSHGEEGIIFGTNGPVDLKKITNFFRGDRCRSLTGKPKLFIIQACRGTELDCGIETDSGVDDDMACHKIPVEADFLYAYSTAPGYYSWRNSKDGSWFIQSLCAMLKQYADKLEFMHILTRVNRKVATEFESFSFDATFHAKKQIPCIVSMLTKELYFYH

For `O=Cc1ccccc1C=O`, the call (in [1]; in assay [2]; in assay [3]; in assay [4]; in assay [5]; with BCL2L11 (gene 10018)) was inactive. The call (in [6]; in assay [7]; in assay [8]; with Caspase-3 (Homo sapiens)) was inactive.
Take `CN(C)CCCN1c2ccccc2Sc2ccc(Cl)cc21`: the AC50 was 11.8 µM (active) in assay [1]; 90.5 µM (active) in assay [4]; 26.6 µM (active) in assay [5]; 72.8 µM (active) in the assay with BCL2L11 (gene 10018); 85.8 µM (active) in assay [6]. In addition, the compound was classed as inactive (in assay [2]; in [3]; in assay [7]; in assay [8]; with Caspase-3 (Homo sapiens)).
In the case of `CC(C)(C)c1ccccc1`, the result (in [1]; in [2]; in assay [3]; in assay [4]; in [5]; with BCL2L11 (gene 10018)) was inactive. For the same compound, the outcome (in assay [6]; in [7]; in assay [8]; with Caspase-3 (Homo sapiens)) was inactive.
Consider `NC(=Nc1ccccc1)Nc1ccccc1`, for which the call (in [1]; in assay [2]; in assay [3]; in assay [4]; in the assay with BCL2L11 (gene 10018); in assay [6]) was inactive. Further, the compound was called inactive (in assay [7]; in assay [8]; with Caspase-3 (Homo sapiens)). In addition, the AC50 in assay [5] was 70.9 µM (active).
Regarding `O=C1NC(=O)C(c2ccccc2)(c2ccccc2)N1`, the compound was called inactive (in assay [1]; in [2]; in [3]; in [4]; in assay [5]; with BCL2L11 (gene 10018)). Further, the compound was called inactive (in assay [6]; in assay [7]; in [8]; with Caspase-3 (Homo sapiens)).
Take `CC(C)NCC(O)c1ccc(O)c(O)c1` (stereo not drawn): the AC50 in [1] is 0.0927 µM (active); in assay [5], 0.261 µM (active); in [7], 0.239 µM (active). Also, the compound was called inactive (in assay [2]; in [3]; in [4]; with BCL2L11 (gene 10018); in [6]; with Caspase-3 (Homo sapiens)).
With `COC(=O)[C@H]1[C@H]2C[C@@H]3c4[nH]c5cc(OC)ccc5c4CCN3C[C@H]2C[C@@H](OC(=O)c2cc(OC)c(OC)c(OC)c2)[C@@H]1OC`, the AC50 in assay [1] is 25.9 µM (active); in assay [5], 60.8 µM (active); in assay [6] it was 55.6 µM (active); in assay [7] it was 42.2 µM (active). Besides, the outcome (in [2]; in [3]; in assay [4]; with BCL2L11 (gene 10018); in [8]; with Caspase-3 (Homo sapiens)) was inactive.
In the case of `CCCCCCC(CCCCCCCCCCC(=O)OCC(COC(C)=O)OC(C)=O)OC(C)=O` (stereo not drawn), the compound was called inactive (in assay [1]; in [2]; in assay [3]; in assay [4]; in assay [5]; in the assay with BCL2L11 (gene 10018)). Besides, the outcome (in assay [6]; in [7]; in [8]; with Caspase-3 (Homo sapiens)) was inactive.
In the case of `CCCC(=O)O`, the compound was called inactive (in assay [1]; in assay [2]; in assay [3]; in [4]; in [5]; with BCL2L11 (gene 10018)). Besides, the result (in assay [6]; in assay [7]; in assay [8]; in the assay with Caspase-3 (Homo sapiens)) was inactive.
In the case of `CN(C)CCCN(C)CCCN(C)C`, the call (in assay [1]; in assay [2]; in [3]; in [4]; in assay [5]; with BCL2L11 (gene 10018)) was inactive. Moreover, the call (in [6]; in assay [7]; in assay [8]; with Caspase-3 (Homo sapiens)) was inactive.
Consider `Cc1cc(SC2=C(O)C[C@@](CCc3ccc(N)cc3)(C(C)C)OC2=O)c(C(C)(C)C)cc1CO`, for which the outcome (in [1]; in assay [2]; in [3]; in assay [4]; in assay [5]; with BCL2L11 (gene 10018)) was inactive. Besides, the outcome (in [6]; in assay [7]; in assay [8]; with Caspase-3 (Homo sapiens)) was inactive.
As for `CCc1cc(C2=C(C(=O)O)N(c3ccccc3C(F)(F)F)S(=O)(=O)c3ccccc32)cc2c1OCO2`, the AC50 was 30.9 µM (active) in assay [1]; 50 µM (active) in [3]; 65 µM (active) in assay [5]; 77.2 µM (active) in [6]; 79.9 µM (active) in assay [7]. In addition, the result (in [2]; in assay [4]; with BCL2L11 (gene 10018); in assay [8]; with Caspase-3 (Homo sapiens)) was inactive.
Regarding `CCCCCCCC(=O)OC`, the compound was classed as inactive (in assay [1]; in assay [2]; in [3]; in assay [4]; in assay [5]; in the assay with BCL2L11 (gene 10018)). The call (in assay [6]; in assay [7]; in assay [8]; with Caspase-3 (Homo sapiens)) was inactive.
Regarding `CCC(C)N(C)C(=O)c1cc2ccccc2c(-c2ccccc2Cl)n1` (stereo not drawn), the outcome in [1], in [2], in assay [3], in assay [4], in [6] and in assay [7] was inactive. Also, the outcome (in assay [8]; with Caspase-3 (Homo sapiens)) was inactive. For the same compound, the AC50 (in [5]; with BCL2L11 (gene 10018)) was 31.8 µM (active) throughout.
On to `CC1=C(C)S(=O)(=O)CCS1(=O)=O`, for which the call (in [1]; in assay [2]; with BCL2L11 (gene 10018); in assay [8]) was inactive. Also, the AC50 is 50 µM (active) in assay [3]; 0.277 µM (active) in assay [4]; 80.3 µM (active) in assay [5]; 0.187 µM (active) in assay [6]; 88.4 µM (active) in assay [7]; 69.8 µM (active) with Caspase-3 (Homo sapiens).
For `C/C=C/C=C/C(=O)O`, the call in assay [1], in [2], in assay [3], in assay [4], in [5] and in [6] was inactive. Also, the compound was called inactive (in assay [7]; in [8]; with Caspase-3 (Homo sapiens)). Further, the AC50 in the assay with BCL2L11 (gene 10018) is 0.00162 µM (active).
Turning to `CC(=O)CC(c1ccccc1)c1c(O)c2ccccc2oc1=O` (stereo not drawn), the compound was classed as inactive (in assay [1]; in [2]; in assay [3]; in assay [4]; in assay [5]; in the assay with BCL2L11 (gene 10018)). The compound was classed as inactive (in assay [6]; in [7]; in assay [8]; with Caspase-3 (Homo sapiens)).
Turning to `Nc1nc(Cl)nc2c1ncn2[C@H]1C[C@H](O)[C@@H](CO)O1`, the call (in [1]; in assay [2]; with BCL2L11 (gene 10018); in assay [7]; in [8]; with Caspase-3 (Homo sapiens)) was inactive. Further, the AC50 was 0.415 µM (active) in assay [3], 1.05 µM (active) in assay [4], 1.72 µM (active) in [5] and 1.12 µM (active) in assay [6].
Consider `O=C(O)c1[nH]n(-c2ccc(S(=O)(=O)O)cc2)c(=O)c1N=Nc1ccc(S(=O)(=O)O)cc1`, for which the outcome (in assay [1]; in assay [2]; in [3]; in assay [4]; in assay [5]; with BCL2L11 (gene 10018)) was inactive. Also, the result (in [6]; in [7]; in [8]; in the assay with Caspase-3 (Homo sapiens)) was inactive.
Consider `O=C1O[C@H]([C@H](O)CO)C(O)=C1O`, for which the compound was classed as inactive (in [1]; in [2]; in assay [3]; in assay [4]; in assay [5]; with BCL2L11 (gene 10018)). Moreover, the compound was called inactive (in assay [6]; in assay [7]; in assay [8]; in the assay with Caspase-3 (Homo sapiens)).
With `Cc1ccc(-c2cc(C(F)(F)F)nn2-c2ccc(S(N)(=O)=O)cc2)cc1`, the outcome in assay [1], in [2], in assay [3], in assay [5], in assay [6] and in assay [7] was inactive. For the same compound, the call (in assay [8]; in the assay with Caspase-3 (Homo sapiens)) was inactive. Moreover, the AC50 in assay [4] is 93.8 µM (active); with BCL2L11 (gene 10018), 82.5 µM (active).
Turning to `CC(C)c1cccc(C(C)C)c1`, the compound was classed as inactive (in [1]; in assay [2]; in assay [3]; in assay [4]; in assay [5]; with BCL2L11 (gene 10018)). The call (in [6]; in assay [7]; in assay [8]; with Caspase-3 (Homo sapiens)) was inactive.
With `Cc1cn([C@H]2C=C[C@@H](CO)O2)c(=O)[nH]c1=O`, the outcome in [1], in [2], in assay [3], in assay [4], in assay [5] and in assay [6] was inactive. For the same compound, the result (in [7]; in assay [8]; with Caspase-3 (Homo sapiens)) was inactive.
